PubChem BioAssay AID1159580 (chemical genetic matrix, 2015)
The whole screen tested about 5,500 compounds, of which about 2,000 (36%) were called active. Inconclusive results (about 18%) are left out. Cut-off read from the data, not from the text of the source: active = normalized growth mostly below about 0.91 (no sharp cut-off); inconclusive = no clear call, values can overlap the other calls; inactive = mostly above about 0.92. Some of the results follow.

Assay: chemical genetic growth profiling, strain panel (AID 1159580);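 note: tested at 20 µM; growth read once vehicle control cultures reached saturation at 30 °C; 1 = growth at the plate median or of vehicle wells; lower values mean less growth of the strain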
Conditions: growth OD

Measured: normalized growth

O=C(O)c1cc2cc(Cl)ccc2[nH]1
inactive: S. cerevisiae deletion strains, locus YJR075W, strain HOC1, active compounds read low 1.05 | S. cerevisiae deletion strains, locus YKL009W, strain mrt4, active compounds read low 1.01 | S. cerevisiae deletion strains, locus YKL068W, active compounds read low 0.98 | S. cerevisiae deletion strains, locus YKL085W, strain MDH1 (second series), active compounds read low 1.02 | S. cerevisiae deletion strains, locus YKL085W, strain MDH1, active compounds read low 1.02 | S. cerevisiae deletion strains, locus YKL160W, strain elf1, active compounds read low 1 | S. cerevisiae deletion strains, locus YKL190W, strain CNB1, active compounds read low 1.01 | S. cerevisiae deletion strains, locus YKR001C, strain vps1, active compounds read low 0.984 | S. cerevisiae deletion strains, locus YKR026C, strain gcn3, active compounds read low 0.963 | S. cerevisiae deletion strains, locus YKR091W, strain srl3, active compounds read low 0.994 | S. cerevisiae deletion strains, locus YLL001W, strain dnm1, active compounds read low 0.966 | S. cerevisiae deletion strains, locus YLL026W, active compounds read low 0.98 | S. cerevisiae deletion strains, locus YLL041C, strain sdh2, active compounds read low 0.988 | S. cerevisiae deletion strains, locus YLR027C, strain aat2, active compounds read low 0.992 | S. cerevisiae deletion strains, locus YLR039C, strain RIC1, active compounds read low 1.04 | S. cerevisiae deletion strains, locus YLR058C, strain SHM2, active compounds read low 1.01 | S. cerevisiae deletion strains, locus YLR102C, strain apc9, active compounds read low 0.98 | S. cerevisiae deletion strains, locus YLR113W, strain HOG1, active compounds read low 0.944 | S. cerevisiae deletion strains, locus YLR221C, strain rsa3, active compounds read low 0.991 | S. cerevisiae deletion strains, locus YLR258W, strain gsy2, active compounds read low 0.989 | S. cerevisiae deletion strains, locus YLR262C, strain YPT6 (second series), active compounds read low 0.994 | S. cerevisiae deletion strains, locus YLR262C, strain YPT6, active compounds read low 1.06 | S. cerevisiae deletion strains, locus YLR268W, strain sec22, active compounds read low 1 | S. cerevisiae deletion strains, locus YLR320W, strain mms22, active compounds read low 0.987 | S. cerevisiae deletion strains, locus YLR330W, strain CHS5, active compounds read low 1 | S. cerevisiae deletion strains, locus YLR342W, strain FKS1 (second series), active compounds read low 1.01 | S. cerevisiae deletion strains, locus YLR342W, strain FKS1, active compounds read low 0.991 | S. cerevisiae deletion strains, locus YLR357W, strain rsc2, active compounds read low 0.953 | S. cerevisiae deletion strains, locus YLR370C, strain arc18, active compounds read low 0.981 | S. cerevisiae deletion strains, locus YLR371W, strain rom2, active compounds read low 0.98 | S. cerevisiae deletion strains, locus YLR384C, strain iki3, active compounds read low 0.986 | S. cerevisiae deletion strains, locus YLR418C, strain cdc73, active compounds read low 0.991 | S. cerevisiae deletion strains, locus YML016C, strain PPZ1, active compounds read low 1 | S. cerevisiae deletion strains, locus YML032C, strain rad52, active compounds read low 0.977 | S. cerevisiae deletion strains, locus YML120C, strain ndi1, active compounds read low 0.984 | S. cerevisiae deletion strains, locus YML124C, strain tub3, active compounds read low 0.987 | S. cerevisiae deletion strains, locus YMR058W, strain fet3, active compounds read low 0.985 | S. cerevisiae deletion strains, locus YMR078C, strain ctf18, active compounds read low 0.977 | S. cerevisiae deletion strains, locus YMR125W, strain sto1, active compounds read low 0.959 | S. cerevisiae deletion strains, locus YMR129W, active compounds read low 0.993 | S. cerevisiae deletion strains, locus YMR205C, strain PFK2, active compounds read low 0.956 | S. cerevisiae deletion strains, locus YMR223W, strain ubp8, active compounds read low 0.983 | S. cerevisiae deletion strains, locus YMR231W, strain pep5, active compounds read low 0.989 | S. cerevisiae deletion strains, locus YMR263W, strain SAP30, active compounds read low 1.02 | S. cerevisiae deletion strains, locus YMR307W, strain GAS1, active compounds read low 1.02 | S. cerevisiae deletion strains, locus YNL067W, strain RPL9B, active compounds read low 1.03 | S. cerevisiae deletion strains, locus YNL071W, strain lat1, active compounds read low 0.994 | S. cerevisiae deletion strains, locus YNL128W, strain TEP1, active compounds read low 1.03 | S. cerevisiae deletion strains, locus YNL153C, strain GIM3, active compounds read low 1.03 | S. cerevisiae deletion strains, locus YNL183C, strain NPR1, active compounds read low 0.866 | S. cerevisiae deletion strains, locus YNL209W, strain ssb2, active compounds read low 0.991 | S. cerevisiae deletion strains, locus YNL233W, strain BNI4, active compounds read low 1.01 | S. cerevisiae deletion strains, locus YNL248C, strain rpa49, active compounds read low 0.991 | S. cerevisiae deletion strains, locus YNL250W, strain rad50, active compounds read low 0.971 | S. cerevisiae deletion strains, locus YNL271C, strain bni1, active compounds read low 0.969 | S. cerevisiae deletion strains, locus YNL298W, strain CLA4, active compounds read low 0.978 | S. cerevisiae deletion strains, locus YNL307C, strain MCK1, active compounds read low 0.979 | S. cerevisiae deletion strains, locus YNL322C, strain KRE1 (second series), active compounds read low 0.984 | S. cerevisiae deletion strains, locus YNL322C, strain KRE1, active compounds read low 1.01 | S. cerevisiae deletion strains, locus YNR049C, strain mso1, active compounds read low 0.983 | S. cerevisiae deletion strains, locus YNR052C, strain pop2, active compounds read low 0.989 | S. cerevisiae deletion strains, locus YOL006C, strain TOP1, active compounds read low 1.05 | S. cerevisiae deletion strains, locus YOL012C, strain htz1 0.817 | S. cerevisiae deletion strains, locus YOL147C, strain pex11, active compounds read low 0.981 | S. cerevisiae deletion strains, locus YOR001W, strain rrp6, active compounds read low 1.01 | S. cerevisiae deletion strains, locus YOR061W, strain CKA2, active compounds read low 1.01 | S. cerevisiae deletion strains, locus YOR069W, strain VPS5, active compounds read low 0.996 | S. cerevisiae deletion strains, locus YOR070C, strain gyp1, active compounds read low 0.986 | S. cerevisiae deletion strains, locus YOR080W, strain dia2, active compounds read low 0.981 | S. cerevisiae deletion strains, locus YOR083W, strain WHI5, active compounds read low 1 | S. cerevisiae deletion strains, locus YOR106W, strain vam3, active compounds read low 0.999 | S. cerevisiae deletion strains, locus YOR136W, strain idh2, active compounds read low 0.992 | S. cerevisiae deletion strains, locus YOR144C, strain elg1, active compounds read low 0.989 | S. cerevisiae deletion strains, locus YOR184W, strain ser1, active compounds read low 0.967 | S. cerevisiae deletion strains, locus YOR231W, strain MKK1, active compounds read low 0.926 | S. cerevisiae deletion strains, locus YOR265W, strain rbl2, active compounds read low 0.99 | S. cerevisiae deletion strains, locus YOR270C, strain vph1, active compounds read low 0.984 | S. cerevisiae deletion strains, locus YOR290C, strain snf2, active compounds read low 0.992 | S. cerevisiae deletion strains, locus YOR316C, strain cot1, active compounds read low 0.983 | S. cerevisiae deletion strains, locus YPL051W, strain arl3, active compounds read low 0.991 | S. cerevisiae deletion strains, locus YPL055C, strain LGE1, active compounds read low 1.06 | S. cerevisiae deletion strains, locus YPL078C, strain atp4, active compounds read low 0.997 | S. cerevisiae deletion strains, locus YPL106C, strain sse1, active compounds read low 0.966 | S. cerevisiae deletion strains, locus YPL240C, strain hsp82, active compounds read low 0.998 | S. cerevisiae deletion strains, locus YPL241C, strain CIN2, active compounds read low 1.01 | S. cerevisiae deletion strains, locus YPL256C, strain CLN2, active compounds read low 0.935 | S. cerevisiae deletion strains, locus YPR119W, strain clb2, active compounds read low 0.983 | S. cerevisiae deletion strains, locus YPR141C, strain kar3, active compounds read low 0.976 | S. cerevisiae deletion strains, locus YPR163C, strain tif3, active compounds read low 0.991 | S. cerevisiae deletion strains, locus YPR167C, strain met16, active compounds read low 0.986 | S. cerevisiae deletion strains, strain wtn01, active compounds read low 0.992 | S. cerevisiae strains, strain wild type, active compounds read low 1.01
